In the library only some 3% were active in any assay of this set; here they are far more common.
Mcl1-Bid inh: disrupts binding of human Mcl-1 to Bid peptide | Q07820 | TR-FRET Mcl-1/Bid-Dy647 peptide binding, 1536-well | inhibition, % at 21.7 µM | actives 0.97% (n = 220,000);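 active means compounds that cut the binding signal by more than half at the single screening dose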;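 further: His-tagged Mcl-1 with europium anti-His antibody binding Bid BH3 peptide; 0% = Mcl-1 plus peptide wells and 100% = peptide-only wells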
Target sequence (Q07820 whole entry, looked up): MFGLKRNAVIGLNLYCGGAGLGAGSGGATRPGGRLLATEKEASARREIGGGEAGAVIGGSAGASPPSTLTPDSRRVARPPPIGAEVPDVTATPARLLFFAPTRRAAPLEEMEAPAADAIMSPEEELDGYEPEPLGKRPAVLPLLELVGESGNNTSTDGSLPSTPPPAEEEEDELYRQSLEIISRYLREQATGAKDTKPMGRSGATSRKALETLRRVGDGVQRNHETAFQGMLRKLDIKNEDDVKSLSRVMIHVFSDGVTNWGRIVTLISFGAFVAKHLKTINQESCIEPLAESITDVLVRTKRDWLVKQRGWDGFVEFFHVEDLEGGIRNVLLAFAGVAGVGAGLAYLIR
Mcl-1 Bim block: disrupts Bim peptide binding to human Mcl-1 | Q07820 | inhibition, % at 10 µM | AID 1009 | actives 0.1% (n = 190,000) | Bead-based flow cytometry, Bim peptide-Mcl-1 binding; in the data active means inhibition above about 40%;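 further: 0% = no compound tracer wells and 100% = peptide blocker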
Arbovirus anti: blocks arbovirus infection; arbovirus infection cell-based antiviral screen; inhibition, % at 10 µM; actives 0.37% (n = 200,000); in the data active means inhibition above about 30%
14-3-3 Bad inh: disrupts binding of bovine 14-3-3 zeta to phospho-Bad peptide; P63103; TR-FRET 14-3-3zeta/Dy647-pBad peptide displacement, 1 h; inhibition, % at 21.7 µM; actives 0.71% (n = 220,000); AID 781;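 active means inhibition above about 70%, limit read from the data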;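 further: 0% = full 14-3-3 plus peptide FRET controls and 100% = background without 14-3-3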
Target sequence (P63103 whole entry, looked up): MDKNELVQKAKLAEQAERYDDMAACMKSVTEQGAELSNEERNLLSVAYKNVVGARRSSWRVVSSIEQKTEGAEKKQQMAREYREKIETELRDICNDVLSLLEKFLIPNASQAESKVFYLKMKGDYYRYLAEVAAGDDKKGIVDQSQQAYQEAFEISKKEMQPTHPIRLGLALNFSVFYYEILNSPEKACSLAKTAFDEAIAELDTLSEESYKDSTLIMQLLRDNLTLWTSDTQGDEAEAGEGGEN
Mcl1 Noxa PPI: disrupts binding of human Mcl-1 to Noxa peptide | actives 1.5% (n = 220,000) | TR-FRET Mcl-1/Noxa peptide binding, 2 h | AID 1022 | inhibition, % at 21.7 µM;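 active means compounds that cut the protein-peptide binding signal by more than 50% relative to plate controls in a single-dose test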;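 further: His-tagged Mcl-1 with rhodamine Noxa BH3 peptide and terbium anti-His antibody; 0% = Mcl-1 plus Noxa peptide wells and 100% = peptide-only wells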
The depositor's hits bear a star; / = not tested or not shown; [ ] = remark or other dose.

SMILES | Mcl1-Bid inh | Mcl-1 Bim block | Arbovirus anti | 14-3-3 Bad inh | Mcl1 Noxa PPI
CCOC(=O)c1c(NC(=S)Nc2ccc(Cl)cc2)sc(C)c1C | -32.1 | 3.0 | 9.7 | -3.5 | 3.3
Cc1cccc(NC(=O)CSc2nnc(-c3ccco3)c(-c3ccco3)n2)c1C | 27.5 | 2.0 | 27.2 | 30.3 | 94.7*
Cc1cc(=O)oc2cc(OCC3CC(c4ccc(N(C)C)cc4)=NO3)ccc12 (centres undefined) | 51.9* | -1.0 | -15.3 | -7.9 | 28.7
COc1ccc(Cl)cc1C(=O)Nc1ccccc1N1CCN(C)CC1 | -7.5 | 0.0 | -49.1 | 0.7 | 55.8*
CC1CCCN(Cc2c(O)ccc3c(=O)c(-c4nc5ccccc5s4)c(N)oc23)C1 (centres undefined) | 2.7 | 6.0 | -47.8 | 6.6 | 48.8
CN(C)S(=O)(=O)c1ccc(NC(=O)/C=C/c2ccccc2Cl)cc1 | -26.7 | -1.0 | -12.5 | -0.7 | 3.4
CCOc1ccc2nc(NC(=O)/C=C/c3ccc4c(c3)OCO4)sc2c1 | 59.8* | 0.0 | -14.0 | 39.5 | 56.2*
CCOc1ccc(NC(=S)NNc2ccnc3cc(Cl)ccc23)cc1 | -41.8 | -12.0 | 6.0 | -5.8 | 29.0
O=C(NCc1ccccn1)C1CCCCC1 | -10.2 | 0.0 | 1.6 | -1.3 | 23.8
CC(=O)n1cc(-c2ccncc2)c2ccccc21 | 11.0 | 0.0 | 2.8 | 36.0 | 11.2
COc1ccc(N2C(=O)C3CCCN3C2=O)cc1 (centres undefined) | -5.7 | -2.0 | 0.5 | -5.5 | 102.2*
O=C1CC(=O)N(Cc2ccco2)C(=O)N1 | -47.4 | -1.0 | 34.1* | 59.7 | 13.8
CC(=O)Nc1ccc(NC(=O)CCCN2C(=O)c3ccccc3C2=O)cc1 | -22.0 | 0.0 | -0.9 | -4.1 | 5.8
O=C(/C=C/c1ccccc1)NC(=S)Nc1ncccn1 | -76.0 | / | / | 19.3 | 68.1*
CCOc1ccc(NC(=O)Cn2sc3nc(C)cc(C)c3c2=O)cc1 | -117.3 | / | / | 5.9 | 51.4*
S=c1[nH]nc(-c2ccc3ccccc3n2)o1 | -27.6 | 1.0 | -5.0 | 82.3*[fluorescence artefact?] | 25.7
N#Cc1c(Nc2ccc(F)cc2)sc(C(=O)c2ccccc2)c1N | -59.3 | 0.0 | -1.5 | -28.6 | 5.8
O=C(NNc1c2ccccc2nc2ccccc12)c1ccc(O)cc1 | -65.4 | -4.0 | -6.0 | -10.0 | 50.5*
NS(=O)(=O)c1ccc(-c2ccc(/C=N/NC(=O)c3ccc([N+](=O)[O-])cc3)o2)cc1 | 1.1 | / | / | 1.4 | 26.6
C=CCSC1=N/C(=C\c2sccc2C)C(=O)S1 | -19.1 | -1.0 | -6.9 | -0.1 | 5.5
COc1ccccc1-c1nn2c(-c3ccco3)nnc2s1 | -2.6 | 1.0 | -12.1 | 88.8* | 45.5
COc1cccc(/C=C2/SC(=O)N(C)C2=O)c1OCc1ccc(C(=O)O)cc1 | -19.4 | 67.0* | 2.0 | -7.5 | 3.1
O=C(OCCCN=C1NS(=O)(=O)c2ccccc21)c1ccccc1F | -43.0 | 2.0 | 4.0 | -13.6 | -2.7
C/C(=N\Nc1ccc(C(=O)O)cc1)c1ccc2c(c1)Nc1ccccc1S2 | 56.8* | / | / | 9.7 | 87.1*
COc1ccc2nc(SCC(=O)NC(C)C)[nH]c2c1 | 0.5 | 0.0 | 4.3 | 79.7* | 1.2
SMILES | Mcl1-Bid inh | Mcl-1 Bim block | Arbovirus anti | 14-3-3 Bad inh | Mcl1 Noxa PPI
O=C(Cc1cccs1)Nc1nnc(Cc2ccccc2)s1 | -38.8 | -17.0 | -7.6 | -14.2 | 82.1*
COc1ccc(C(=O)Nc2ccc(C(=O)OCC(=O)c3cccc4ccccc34)cc2)cc1 | -7.0 | 44.0* | -4.1 | 6.7 | 15.1
Clc1ccc(CN2C3=NCCCN3c3ccccc32)cc1Cl | 7.5 | 0.0 | -23.0 | -2.1 | 7.1
c1coc(Cn2nnnc2CN2CCN(C3CCCC3)CC2)c1 | 19.1 | -3.0 | -4.4 | 79.1* | 32.3
CCOC(=O)c1sc(N/N=C/c2ccccc2)nc1C | -2.6 | -11.0 | -5.7 | 1.4 | 22.7
CCOc1ccc2c(c1)-c1c(ssc1=S)C(C)(C)N2C(=O)c1ccco1 | -10.0 | 3.0 | -10.5 | -6.0 | 4.7
O=C(CSc1cccc[n+]1[O-])Nc1cc([N+](=O)[O-])ccc1Cl | -11.9 | 0.0 | 2.5 | -5.6 | 17.4
CN1CCN(C(=S)c2cn(Cc3ccccc3F)c3ccccc23)CC1 | 85.5* | -2.0 | 1.7 | -12.5 | 2.4
Fc1cc(F)c(C2SCCN2C(=S)Nc2cccc(C(F)(F)F)c2)c(F)c1 (centres undefined) | -9.2 | / | / | 1.9 | -0.2
CCN(CC)c1ccc(-c2n[nH]c(=S)n2-c2ccccc2)cc1 | -50.5 | -7.0 | -17.0 | -17.9 | 21.5
CCOC(=O)CSc1n[nH]c(=S)s1 | -19.2 | / | / | 15.9 | 1.0
Cc1ccc(C(=O)COC(=O)CNC(=O)c2ccc(N3C(=O)c4ccccc4C3=O)cc2)cc1C | 17.2 | -6.0 | -3.3 | 18.0 | 82.9*
CCCCCCOC(=O)Cc1c(C)nc(-c2ccccc2)[nH]c1=O | -11.5 | -3.0 | 10.6 | 11.8 | -23.4
O=C(O)CNS(=O)(=O)c1cccc(Cl)c1 | 4.1 | / | / | 1.4 | 4.8
Cc1c(O)ccc(/C=N/Nc2nc(-c3cccnc3)nc3ccccc23)c1O | -10.6 | / | / | 10.8 | 89.2*
N#CCC(=O)NCCCc1ccccc1 | 16.5 | -4.0 | 2.1 | 1.9 | 10.9
O=C(CN(c1ccc(F)cc1)S(=O)(=O)c1ccc2c(c1)OCCO2)NCc1ccccn1 | -17.2 | 0.0 | -8.1 | -9.6 | 10.9
O=C1C2C3C=CC(C3=C(c3ccccc3)c3ccccc3)C2C(=O)N1Cc1ccccc1 (centres undefined) | 20.4 | 0.0 | 0.7 | 15.9 | 64.4*
CN(C)S(=O)(=O)N1CCN(c2cccc(Cl)c2)CC1 | -7.5 | 9.0 | -4.2 | -19.8 | 54.9*
O=C1/C(=C\c2ccc(O)cc2)SC(=S)N1/N=C/c1ccc(O)cc1 | 24.0 | / | / | 15.0 | 78.7*
CCO[C@@H]1OC(C(=O)Nc2ccccc2)=C[C@H](C2CC2)[C@H]1CCCO | 6.2 | 1.0 | -1.3 | -1.8 | 12.2
COc1cc(/C=N/NC(=O)C(Cc2c[nH]c3ccccc23)NC(=O)OCc2ccccc2)cc([N+](=O)[O-])c1O (centres undefined) | -63.6 | -2.0 | -6.0 | -8.8 | 81.3*
Cc1nnc2n1NC(c1ccc(Cl)cc1)C(C(=O)N(C)C1CCCCC1)S2 (centres undefined) | 0.1 | 4.0 | 4.2 | 127.4*[fluorescence artefact?] | 6.8
COC(=O)Nc1ccc(S(=O)(=O)N2CCC(C(=O)N(C)C3CCCCC3)CC2)cc1 | 4.3 | 0.0 | 30.4* | 2.7 | 19.4
Fc1ccc(NC(=S)NCCc2ccccn2)cc1 | -39.2 | 1.0 | 7.8 | -5.7 | 4.9
O=C(Nc1nnc(C2CC2)s1)C1CC(=O)N(c2ccc3c(c2)OCCO3)C1 (centres undefined) | -67.5 | -30.0 | 11.9 | -4.7 | 10.5
O=C(NCCCNCCCNC(=O)c1ccccn1)c1ccccn1 | -30.9 | -1.0 | 3.8 | 14.9 | -6.0
S=c1[nH]nc(-c2ccncc2)n1/N=C/c1cccc(Cl)c1 | -105.2 | / | / | 6.6 | 22.6
Cc1ccc2c(c1)N(CCC(=O)NCc1cccs1)C(=O)C(C)O2 (centres undefined) | 0.5 | -2.0 | 2.8 | 5.5 | 4.4
